This is an account of results in PubChem BioAssay.

Molecules are shown by their SMILES. Inconclusive results are not listed. Activity calls are given as the source filed them. Unless noted, no stated cut-off is given here; in the data, active means inhibition above about 30%; inactive means the rest.

A short description of experiment [1]: Her2 expression decrease, cell viability multiplex – SKBR3 breast tumor cells, AlphaScreen, ATP viability, primary screen (AID 461;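 active means Her2 level under about 52% in both replicate screens, with viability over 70% of control, limit read from the data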;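 on Her2 level: lower value means less Her2 protein in the cells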;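 on viability: percent of carrier control wells set as 100% viability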). The note with it: SKBR3 Her2 protein level, 18-24 h, measured here: SKBR3 viability, ATP luminescence, at 10 µM.
Experiment [2] addresses Receptor tyrosine-protein kinase erbB-2 (Homo sapiens) (UniProt P04626). Described as above. To be noted: 18-24 h, at 10 µM, stronger effect = lower value.
Experiment [3] is described as follows: reduced viability of SK-BR-3 breast cancer cells – cell-based, 24 h, human, pilot screen (AID 572;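 active means viability at or below 10% of carrier control in both of two separate runs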;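 further: compound exposure lasted between 18 and 24 h rather than exactly 24 h; 100% = carrier-treated control wells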). To be noted: SK-BR-3 viability, CellTiter-Glo luminescence, at 10 µM, stronger effect = lower value.
Experiment [4] can be described thus: HUVEC growth inhibition – cell-based, human, primary screen (AID 575;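 active means viability at or below 30% in both replicate assays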;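 further: 100% = median of untreated cell wells with 0.1% DMSO on each plate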). To be noted: HUVEC proliferation, CellTiter-Glo luminescence, 72 h; at 10 µM; stronger effect = lower value.
Experiment [5] is described as follows: H69AR cell proliferation blockers – human, duplicate replicates, primary screen (AID 580;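 active means viability at or under a set limit in both replicates, limit being median viability minus 3 SD, cut at about 48% in these data, passing the limit was not always enough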;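 further: 100% = mean luminescence of untreated wells and 0% = no signal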). To be noted: H69AR lung tumor cells viability, ATP luminescence, 72 h; at 10 µM; stronger effect = lower value.
A short description of experiment [6]: MRP1 drug-resistance reversers in H69AR cells – cell-based, doxorubicin co-treatment, pilot screen (AID 601;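 active means viability loss from added drug above about 55%, and viability with drug at most 40%, in both replicates, limit read from the data, passing the limit was not always enough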). To be noted: CellTiter-Glo, 72 h, at 10 µM; for differential viability (reversal): stronger effect = higher value.
Experiment [7] in a line: yeast transport mutant growth inhibition pilot in 384-well plates, post-Golgi transport modulator project (AID 636; in the data active means inhibition above about 31%). To be noted: absorbance 615 nm, about 18 h, stronger effect = higher value.
Experiment [8] can be described thus: growth suppression of yeast trafficking mutant, preliminary HTS, modulators of trafficking downstream of Golgi apparatus project, 1536-format plate, OD 615 nm (AID 637). To be noted: yeast transport mutant growth, absorbance 615 nm, 18 h; stronger effect = higher value.
A short description of experiment [9]: S. cerevisiae growth inhibition in permissive medium (OD615), pilot counter-assay for S. cerevisiae lifespan shortening project, permissive growth control (AID 705;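 active means growth inhibition above 25% in both replicates, a cutoff set 3 SD above the mean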). The note with it: OD615, 24 h, at 10 µM, stronger effect = higher value.
A short description of experiment [10]: S. cerevisiae growth inhibition in restrictive medium, OD615, pilot screen, restrictive growth control, yeast lifespan reduction project (AID 706;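 active means growth inhibition above a set limit, 3 SD over mean compound inhibition, in both replicates, cut at about 43% in these data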;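 further: modified DeaD lifespan yeast strain shifted to restrictive glucose medium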). The note with it: OD615, 48 h, at 10 µM, stronger effect = higher value.
The nature of experiment [11]: doxorubicin toxicity protection in MRP-1 cells – H69AR cells, CellTiter-Glo, duplicate, MRP-1 activator project, pilot screen (AID 807;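 active means viability increase at or above a cutoff of the median across tested compounds plus 3 SD, cut at about 8.5% in these data, passing the limit was not always enough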;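 further: compound pretreatment 18-22 h then 72 h combined with doxorubicin; 0% = doxorubicin alone and 100% = vehicle without doxorubicin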). To be noted: H69AR viability with doxorubicin, CellTiter-Glo luminescence; at 10 µM; stronger effect = higher value.
Experiment [12] in a line: viability of HCT116 without oncogenic beta-catenin – human colon tumor cells, pilot screen (AID 823;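 active means cell viability at or below a set limit in both duplicate runs, the limit being the all-compound median minus 4 SD, cut at about 23% in these data, passing the limit was not always enough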;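 further: 0% = wells killed by 20 µM Hyamine and 100% = untreated DMSO cell wells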). To be noted: HCT116 beta-catenin knockout viability, CellTiter-Glo, 60 h; at 10 µM; stronger effect = lower value.
The nature of experiment [13]: viability of PTEN-null HCT116 cells – cell-based, HCT116 clonal line, CellTiter-Glo, pilot screen (AID 824;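 active means viability at or below 27.92% in each of two runs, the all-compound median minus 4 SD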;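 further: 0% = 20 µM Hyamine control and 100% = vehicle cell control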). To be noted: HCT116 PTEN-deleted viability, 60 h, at 10 µM, stronger effect = lower value.
Experiment [14] can be described thus: RAM pathway blockade in budding yeast – dse1pr::URA3 reporter, 5-FOA selection, pilot screen (AID 869;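 active means inhibition over a set limit, the all-compound mean plus 3 SD, in both replicate runs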;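 further: 0% = DMSO wells with no growth and 100% = 10 µM 1-NA-PP1 with full growth; RAM network block rescues cells from 5-FOA so hits raise OD615 growth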). The note with it: S. cerevisiae dse1pr::URA3 5-FOA growth, OD615, 2 d; at 10 µM; stronger effect = higher value; strain carries analog-sensitive mutant Cbk1 kinase.
Experiment [15] can be described thus: RAM signaling pathway blockade in yeast – S. cerevisiae, Pdr1DBD-CYC8 efflux-inhibited sensitized strain, primary screen (AID 1298;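 active means RAM network inhibition above 8.4% in each of two replicates, 3 SD over the compound average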;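 further: 0% = DMSO untreated cells without growth and 100% = 10 µM 1-NA-PP1 full growth; higher means more yeast growth rescued from 5-FOA killing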). To be noted: S. cerevisiae cbk1-as DSE1-URA3 strain, 5-FOA growth OD615, 2 d; at 50 µM; stronger effect = higher value.
Setting [16] is: H69AR cells + 2 uM doxorubicin, measured here: viability with 2 uM doxorubicin, stronger effect = lower value.
Where [17] appears, read: H69AR cells, compound alone cytotoxicity.

Receptor tyrosine-protein kinase erbB-2 (Homo sapiens), sequence (P04626 whole entry, looked up): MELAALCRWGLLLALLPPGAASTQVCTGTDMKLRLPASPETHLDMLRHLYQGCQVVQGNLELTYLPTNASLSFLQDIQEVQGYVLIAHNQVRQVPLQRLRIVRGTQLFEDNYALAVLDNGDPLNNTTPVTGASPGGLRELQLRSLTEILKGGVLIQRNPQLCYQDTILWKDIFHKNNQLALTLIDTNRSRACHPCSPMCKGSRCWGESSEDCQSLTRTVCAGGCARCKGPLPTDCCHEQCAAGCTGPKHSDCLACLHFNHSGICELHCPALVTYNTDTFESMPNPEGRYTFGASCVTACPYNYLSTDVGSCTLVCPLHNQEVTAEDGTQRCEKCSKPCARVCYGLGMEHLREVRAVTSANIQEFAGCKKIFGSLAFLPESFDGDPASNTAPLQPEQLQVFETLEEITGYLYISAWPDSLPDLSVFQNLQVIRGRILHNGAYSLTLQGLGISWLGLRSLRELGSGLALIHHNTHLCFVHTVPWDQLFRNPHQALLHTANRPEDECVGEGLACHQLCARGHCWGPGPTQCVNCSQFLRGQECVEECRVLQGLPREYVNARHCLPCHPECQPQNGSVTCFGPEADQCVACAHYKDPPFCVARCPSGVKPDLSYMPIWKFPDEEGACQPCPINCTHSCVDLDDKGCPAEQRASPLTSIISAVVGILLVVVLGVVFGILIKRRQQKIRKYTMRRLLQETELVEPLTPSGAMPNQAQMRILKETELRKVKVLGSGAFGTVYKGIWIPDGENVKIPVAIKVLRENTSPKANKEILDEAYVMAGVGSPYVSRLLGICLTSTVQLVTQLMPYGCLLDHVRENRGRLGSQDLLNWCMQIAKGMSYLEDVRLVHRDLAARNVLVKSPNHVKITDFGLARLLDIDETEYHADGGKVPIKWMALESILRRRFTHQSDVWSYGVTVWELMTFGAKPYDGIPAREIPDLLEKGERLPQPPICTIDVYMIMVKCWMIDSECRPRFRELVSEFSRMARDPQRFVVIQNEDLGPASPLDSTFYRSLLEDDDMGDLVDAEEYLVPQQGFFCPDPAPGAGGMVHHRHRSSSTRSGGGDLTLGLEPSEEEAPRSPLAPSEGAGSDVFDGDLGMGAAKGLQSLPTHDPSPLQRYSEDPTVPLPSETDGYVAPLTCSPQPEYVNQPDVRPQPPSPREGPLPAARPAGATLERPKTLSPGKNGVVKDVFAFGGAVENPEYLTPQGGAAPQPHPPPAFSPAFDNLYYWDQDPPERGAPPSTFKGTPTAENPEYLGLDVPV

Regarding `Cc1ccc(N2CCN(S(=O)(=O)N(C)C)CC2)c(C)c1`, the viability in [1] is 98.5%; in experiment [3], 98.5% (inactive); in [4] it was 90.6% (inactive); in experiment [5], 83.5% (inactive); in experiment [6] (setting [16]) it was 93.1%; in experiment [6] (setting [17]), 83.5%. Further, the viability in [12] is 90.6% (inactive); in [13] it was 88.1% (inactive). Further, the Her2 level in experiment [2] was 116% (inactive). Besides, the differential viability (reversal) in [6] (H69AR cells + 2 uM doxorubicin) was -9.57% (inactive). Further, the inhibition in experiment [7] is 1.73% (inactive); in experiment [8], 1.17% (inactive); in experiment [14] it was 2.69% (inactive). In addition, the growth inhibition was -11.1% (inactive) in experiment [9] and -7.42% (inactive) in [10]. Moreover, the viability increase in experiment [11] was 0.57% (inactive). In addition, the RAM network inhibition in experiment [15] is 6.03% (inactive).

`N#CC(C(=O)Nc1ccccc1)=C1CCCCC1`: the viability was 99% in experiment [1]; 99% (inactive) in experiment [3]; 85.5% (inactive) in [4]; 109% (inactive) in experiment [5]; 94.2% in experiment [6] (setting [16]); 109% in experiment [6] (setting [17]). Moreover, the figures for the viability in [12] and in [13] were 91.2% (inactive) and 102% (inactive), respectively. Further, the Her2 level in [2] was 89.5% (inactive). Further, in experiment [6] (H69AR cells + 2 uM doxorubicin), the differential viability (reversal) is 14.8% (inactive). The inhibition is -4.67% (inactive) in experiment [7], -3.55% (inactive) in [8] and 1.52% (inactive) in experiment [14]. In addition, the growth inhibition in [9] is -25.1% (inactive); in experiment [10], -18.8% (inactive). Also, in experiment [11], the viability increase was 1.71% (inactive). In addition, in experiment [15], the RAM network inhibition is 4.92% (inactive).

As for `Nc1nc2n(n1)C(c1cccc(Br)c1)CC(c1ccc(F)cc1)N2` (stereo not given), the viability is 85% in experiment [1]; 85% (inactive) in experiment [3]; 98.8% (inactive) in [4]; 111% (inactive) in experiment [5]; 117% in experiment [6] (setting [16]); 111% in experiment [6] (setting [17]). In addition, the viability in experiment [12] and in [13] was 89.3% (inactive) in each case. For the same molecule, in experiment [2], the Her2 level is 109% (inactive). For the same molecule, in experiment [6] (H69AR cells + 2 uM doxorubicin), the differential viability (reversal) was -6.81% (inactive). Moreover, the inhibition is -1.03% (inactive) in experiment [7], -6.5% (inactive) in [8] and 0.875% (inactive) in experiment [14]. In addition, the growth inhibition in experiment [9] is 2.49% (inactive); in experiment [10] it was 11.9% (inactive). Moreover, the viability increase in [11] was 0.72% (inactive). The RAM network inhibition in [15] is 2.61% (inactive).

On to `CSc1cccc(NS(=O)(=O)c2ccccc2)c1`, for which the viability in experiment [1] is 78.5%; in experiment [3] it was 78.5% (inactive); in experiment [4], 107% (inactive); in [5] it was 88.7% (inactive); in experiment [6] (setting [16]), 87.7%; in experiment [6] (setting [17]), 88.7%. For the same molecule, the viability in experiment [12] was 92.1% (inactive); in [13] it was 95% (inactive). The Her2 level in [2] is 88% (inactive). In experiment [6] (H69AR cells + 2 uM doxorubicin), the differential viability (reversal) is 1.02% (inactive). The values for the inhibition in [7], in [8] and in experiment [14] were -0.9% (inactive), -5.33% (inactive) and 0.96% (inactive), respectively. Further, the growth inhibition was -0.535% (inactive) in experiment [9] and 3.39% (inactive) in [10]. Moreover, in [11], the viability increase is 0.44% (inactive). Also, in [15], the RAM network inhibition was 0.21% (inactive).

Turning to `CC1(C)CC(=O)N(CC(=O)NCc2ccccc2)c2ccccc2S1(=O)=O`, the viability is 78.5% in experiment [1]; 78.5% (inactive) in [3]; 106% (inactive) in experiment [4]; 92.6% (inactive) in [5]; 101% in experiment [6] (setting [16]); 92.6% in [6] (setting [17]). The figures for the viability in experiment [12] and in experiment [13] were 107% (inactive) and 100% (inactive), respectively. For the same molecule, in experiment [2], the Her2 level is 112% (inactive). In addition, the differential viability (reversal) in experiment [6] (H69AR cells + 2 uM doxorubicin) is -8.55% (inactive). In addition, the inhibition in experiment [7] is -4.67% (inactive); in [8], -1.33% (inactive); in experiment [14], 0.485% (inactive). Further, the growth inhibition in experiment [9] is -3.67% (inactive); in experiment [10] it was 6.21% (inactive). For the same molecule, in experiment [11], the viability increase was -1.93% (inactive). The RAM network inhibition in experiment [15] is 3.51% (inactive).
